Source: PubChem (National Center for Advancing Translational Sciences (NCATS))
This is a sample that favours compounds with a hit; in the whole collection about 2.8% have one here.
GLP1R inv ag: qHTS of GLP-1 Receptor Inverse Agonists (Inhibition Mode). Glucagon-like peptide 1 receptor (Homo sapiens), P43220. HEK293 GLP-1R CRE-luciferase, luminescence, 24 h; GLP-1R form is constitutively active. Potency, µM (doses to about 38.3 µM), without a hit: at the highest dose activity change, negative = inhibition, most hits filed as inhibitors. 1.6% of 410,000 active; also: % is scaled to controls: 0 for no effect and ±100 for the full control effect; nearly all actives have a fitted effect of over 55% in size
Target sequence (P43220 whole entry, looked up): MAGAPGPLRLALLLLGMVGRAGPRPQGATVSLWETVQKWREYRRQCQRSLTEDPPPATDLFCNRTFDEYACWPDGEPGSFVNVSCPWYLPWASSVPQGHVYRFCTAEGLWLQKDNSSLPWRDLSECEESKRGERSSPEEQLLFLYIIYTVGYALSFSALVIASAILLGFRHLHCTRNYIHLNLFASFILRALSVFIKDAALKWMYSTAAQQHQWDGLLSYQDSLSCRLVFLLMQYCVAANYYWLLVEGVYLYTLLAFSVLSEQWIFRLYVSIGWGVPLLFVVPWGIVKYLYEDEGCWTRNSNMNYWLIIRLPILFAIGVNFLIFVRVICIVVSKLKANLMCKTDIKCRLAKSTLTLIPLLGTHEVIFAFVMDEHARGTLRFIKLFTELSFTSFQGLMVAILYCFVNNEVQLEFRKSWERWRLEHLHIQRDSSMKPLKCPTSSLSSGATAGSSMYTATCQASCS
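Stable HEK293 clone (constitutively active GLP-1R + cAMP-response luciferase); 200 cells/uL plated, 12 h pre-culture, compound 24 hr, 37 deg C/5% CO2; detection reagent 12 min RT; luminescence.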
Mito fusion act: qHTS Assay for Small Molecule Inhibitors of Mitochondrial Division or Activators of Mitochondrial Fusion; S. cerevisiae fusion-defective mutant growth rescue, CellTiterGlo 48 h; Potency, µM (highest dose often 46.1 µM), without a hit: at the highest dose growth rescue (activation), most hits filed as activators; AID 485298, 2010; 0.23% of 320,000 active; also: % of control where 0% means no effect; nearly all actives have a fitted effect of over 45% in size
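Temperature-sensitive fusion-defective S. cerevisiae (e.g. fzo1-1, mgm1-5) were grown with compound in YPEG medium (3% ethanol, 3% glycerol) for 48 hours at 37C. Growth rescue was measured as viability by CellTiterGlo luminescence after 10 minutes at ambient.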
BRCA1 expr up: qHTS Assay to Identify Small Molecule Activators of BRCA1 Expression; MCF7-BRCA1-FFLuc reporter, luminescence, 48 h; response scale: scaled: vehicle 0%, 10 µM genistein 100%; Potency, µM (top dose mostly 46.1 µM), inactives show top-dose activation, most hits filed as activators; 1.1% of 380,000 active; AID 624202, 2012; also: nearly all actives have a fitted effect of over 80% in size
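MCF7 cells carrying a BRCA1-firefly luciferase reporter (2000 cells/well, phenol-red free MEM) were attached for 2 h at 37 °C, then given compounds for 48 h. Luminescence was read 15 min after luciferase reagent; activity normalized to genistein (10 microM) and DMSO.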
HEK293 tox: qHTS of GLP-1 Receptor Inverse Agonists: Cytotox Screen; 0.13% of 410,000 active; Potency, µM (highest dose often 38.3 µM), inactives show top-dose activity change, negative = inhibition, most hits filed as inhibitors; HEK293 cAMP-luciferase reporter cells, luminescence, 24 h; AID 624418, 2012;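 also: loss of luciferase light is scored as toxicity; % is scaled to controls: 0 for no effect and ±100 for the full control effect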
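A 23 nL compound transfer followed 12 hours of cell culture at 37 deg C; exposure then lasted 24 hr. Luciferase assay detection reagent was dispensed and plates read for luminescence after a 12 min room-temperature wait.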
GLP1R ag: qHTS of GLP-1 Receptor Agonists | 0.007% of 380,000 active | HEK293 GLP-1R CRE-luciferase, luminescence, 4-6 h; cells express a hypersensitive GLP-1R form | Potency, µM (doses to about 45.6 µM), inactives show at the top dose activation, usual class: activators; also: % of control where 0% means no effect
* hit, by the source's call; ? = inconclusive; . = no result given; [ ] = remark or other dose. Calls follow the shape of the dose curve; as a rule, active = well fitted curve in the direction sought with a large enough effect; inconclusive = small, poorly fitted or top-dose-only effect, or another doubt; inactive = no such curve, though single readings can be large; an effect the other way counts as inactive or inconclusive. Potency is read from the fitted curve at half-maximal effect.

SMILES | GLP1R inv ag | Mito fusion act | BRCA1 expr up | HEK293 tox | GLP1R ag
Cc1ccc(C)c(N(C)C(=O)c2ccc3c(=O)n4c(nc3c2)CCCCC4)c1 | ? | 1.9% | -43.4% | -9.2% | -4.5%
Cc1ccc(OCc2ccc(C(=O)NCC3CCCO3)cc2)cc1 (centres undefined) | -24.2% | -1.9% | 23.0% | 4.0% | 2.3%
Cc1cc(C(=O)OCC(=O)N(C)C2CCS(=O)(=O)C2)c(C)n1-c1ccccc1 (centres undefined) | 5.0% | 1.2% | 0.7% | 8.2% | 5.3%
COc1ccccc1CNCC(=O)Nc1ccc(N2CCOCC2)cc1 | -30.7% | -0.1% | -1.0% | -12.3% | 2.1%
CN(C)c1ccc(CNCCC(Cc2ccccc2)c2ccco2)cc1 (centres undefined) | ? | -56.6% | -19.9% | ? | 4.7%
COc1ccc2cc(-c3csc(-c4cccnc4)n3)ccc2c1 | 17.8% | 0.3% | ? | -2.2% | 3.4%
Cn1c(=O)[nH]c(=O)c2c1ncn2CCCc1ccccc1 | 4.1% | 6.6% | -27.4% | -8.2% | 13.3%
Cc1ccc(-c2n[nH]c(Cc3ccccc3)n2)cc1 | ? | -1.8% | 5.62µM* | -14.8% | 2.0%
CC(C)(C)C(=O)Nc1nc(-c2ccc3c(c2)OCO3)cs1 | 10µM* | 15.6% | ? | 6.4% | -4.4%
Cc1ccc(C2(c3noc(CN(C)Cc4cccnc4)n3)CCCC2)cc1 | ? | 28.2µM* | -8.5% | 6.3% | 21.8%
O=[N+]([O-])c1ccc(N/N=C2/CCCCC2c2ccccn2)cc1 (centres undefined) | 1.26µM* | ? | -11.3% | -2.5% | 7.3%
COc1ccc(-c2coc3cc(O)ccc3c2=O)cc1O | 18.4% | -0.9% | 12.6µM* | 2.5% | 12.4%
Cc1c(C(=O)N(Cc2ccccc2Cl)C2CCS(=O)(=O)C2)oc2ccccc12 (centres undefined) | 10µM* | 22.4% | -32.6% | -30.8% | 13.7%
O=C(OCC(=O)N1CCOCC1)c1ccc2ccccc2c1O | 4.0% | -4.4% | 3.16µM* | 6.6% | 1.6%
CCOc1cc(CNCc2ccncc2)cc(Br)c1OCc1ccccc1F | 11.2µM* | -5.8% | -41.3% | -3.2% | 7.4%
Cc1ccc2c(c1)N=C(c1ccccc1)CC(C(Cl)Cl)=N2 | ? | -1.6% | -41.0% | 12.8% | 1.7%
Cc1cc(C)cc(NC(=S)/C(=C(\[O-])c2ccc(Cl)cc2Cl)[n+]2ccccc2)c1 | ? | -6.7% | -9.6% | 8.0% | -1.4%
O=C(NC(Cc1ccccc1)C(=O)O)c1ccc(S(=O)(=O)N2CCCC2)cc1 (centres undefined) | 10.7% | 0.8% | 2.0% | 2.1% | -1.3%
O=C(NCc1ccccc1Cl)c1ccc(CS(=O)(=O)c2ccc(Br)cc2)o1 | 10µM* | . | . | 4.8% | .
O=C(c1ccncc1)N(c1ccc2oc3c(c2c1)CCCC3)S(=O)(=O)c1ccc(F)cc1 | ? | 17.8µM* | -88.6% | ? | -3.0%
COc1ccc(CC(=O)Nc2cc(S(=O)(=O)N3CCOCC3)ccc2N2CCCC2)cc1OC | 31.5% | . | -14.7% | 2.0% | 16.2%
O=c1c2[nH]c3ccccc3c2ncn1CCC1=CCCCC1 | 46.2% | 24.6% | 33.7% | 7.4% | -9.9%
CCn1c(C)c(C)c2cc(C(=O)N3CCc4ccccc4C3)ccc21 | 8.91µM* | 23.4% | -19.3% | 12.4% | 17.8%
CCCCCc1ccc(-c2ccc(OC)cc2)nc1 | 0.7% | 9.1% | 8.91µM* | 10.2% | 28.5%
COc1cccc(CNC(=O)C(C)n2ccc3cc(S(=O)(=O)N4CCCC4)ccc32)c1 (centres undefined) | -21.6% | 3.3% | -28.0% | -8.6% | 9.0%
SMILES | GLP1R inv ag | Mito fusion act | BRCA1 expr up | HEK293 tox | GLP1R ag
Cc1ccc(S[C@@H](CCN2CC[C@H](C)CCC2=O)c2ccccc2)cc1 | ? | -1.0% | -13.6% | -10.4% | 13.0%
Cc1cc(/C=C(\C#N)C(=O)Nc2ccccc2)c(C)n1-c1cccnc1 | 14.7% | 0.1% | 5.62µM* | -5.7% | 11.8%
COc1ccc(N2CC(NC(=O)c3cccc4ccccc34)CC2=O)cc1OC (centres undefined) | 51.5% | 0.4% | -9.6% | 0.9% | 4.8%
O=C(CSc1nc(-c2ccccc2Cl)ns1)Nc1ccc2c(c1)OCO2 | -5.3% | 2.9% | 18.0% | ? | 2.8%
COC(c1ccccc1)c1nnc(CCC(=O)N(C)CCCC2CCCC2)o1 (centres undefined) | 10µM* | 16.8% | 74.8% | -18.6% | 11.8%
Cc1cccc(NC(=O)N2C3CCCC2CC(NC(=O)C(C)(C)C)C3)c1 (centres undefined) | -5.1% | -6.4% | -2.7% | 4.8% | 5.0%
C=CCN(c1ccccc1)S(=O)(=O)c1cccc(C(=O)NC2CCN(Cc3ccccc3)CC2)c1 | 12.6µM* | 4.5% | -65.1% | ? | -1.0%
CNC(=S)Nc1cccc2[nH]ncc12 | 18.2% | -3.8% | 0.9%[1.84 µM] | 7.3% | -9.1%
CCCN(CCC)C(=O)Cn1c(=O)n(CCCCC(=O)NCc2ccco2)c(=O)c2ccccc21 | 1.1% | -1.8% | -13.0% | -8.1% | -2.7%
CN(c1cccc(NC(=O)CN(c2cccc(Cl)c2)S(=O)(=O)c2ccc(Cl)cc2)c1)S(C)(=O)=O | 7.94µM* | -0.1% | -92.5% | 27.0% | 2.8%
O=C1OC(c2ccccc2)/C(=C(/O)c2ccc(Cl)cc2)C1=O (centres undefined) | 3.0% | 1.0% | -11.9% | 0.0% | 0.4%
O=C(Nc1ccc(F)cc1)c1cccc(C(=O)Nc2ccc(F)cc2)c1 | -26.9% | -0.4% | -9.4% | -8.0% | 6.6%
COc1ccc(OCCSc2nnc(CCNC(=O)c3ccc(Cl)c(Cl)c3)n2C)cc1 | 10µM* | 0.6% | 7.2% | 4.3% | 12.3%
O=C1c2ccccc2NC(c2ccc(-c3cccs3)o2)N1O (centres undefined) | . | 4.5% | ? | . | 0.0%
CCNC(=O)N1CCNC(=O)C1CC(=O)OC (centres undefined) | 4.6% | -2.3% | -0.4% | 12.8% | -11.8%
CN(C)c1cccc(C(=O)Nc2cccc(F)c2)c1 | ? | 0.3% | 51.0% | -14.9% | -0.2%
COc1cccc(C=Nc2ccccc2C(=O)Nc2nccs2)c1OC | -9.1% | 1.5% | ? | 90.9% | -9.0%
COc1ccccc1OCC(=O)Nc1sc2c(c1C(N)=O)CCC2 | 0.1% | . | 5.01µM* | 6.7% | 8.7%
CCn1ncc(Cl)c1C(=O)Nc1ccncc1 | 0.0% | -4.0% | 37.2% | 6.2% | 9.1%
Cc1cc(C)c(S(=O)(=O)c2ccccc2)c(OC(=O)c2c(Cl)cc(Cl)cc2Cl)n1 | 7.94µM* | -0.5% | -50.2% | ? | -10.9%
